Assay results taken from PubChem BioAssay (NCATS).
Results filed as inconclusive are left out. Entries that show only a call come without a potency. Calls of active or inactive are those of the source. Calls follow the shape of the dose curve; as a rule, active = well fitted cell-killing curve with a large enough effect; inconclusive = small, poorly fitted or top-dose-only effect; inactive = flat fitted curve, though single readings scatter.

Assay: qHTS assay to identify small molecule inhibitors of chordoma cells - UCH-2 (AID 1259356)
Details: UCH-2 chordoma viability, CellTiter-Glo ATP luminescence, 48 h; series mostly up to 46.1 µM
In the case of `CC(=O)OCC(=O)[C@@]1(OC(C)=O)[C@@H](C)C[C@H]2[C@@H]3C[C@H](F)C4=CC(=O)C=C[C@]4(C)[C@@]3(F)[C@@H](O)C[C@@]21C`, the Potency was “inactive”.
In the case of `O=c1ccc2ccccc2o1`, the Potency was “inactive”.
In the case of `CC(C)(C)CC(C)(C)c1ccc(O)c(Cc2ccc(Cl)cc2Cl)c1`, the Potency was “inactive”.
With `Oc1ccc(Cl)c2cccnc12` the Potency was “inactive”.
